In PubChem BioAssay AID652029 (The Scripps Research Institute Molecular Screening Center, 2013):
Some of the results follow. The source made the active and inactive calls.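 How the source made its calls: active means inhibition of LYPLA2 enzyme probe labeling above about 50% (limit read from the data); inactive means inhibition below that limit.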

Molecular target: Acyl-protein thioesterase 2 (Homo sapiens) (UniProt O95372)
Assay: LYPLA2 inhibitors in proteome, late-stage follow-up, gel-based competitive ABPP, fluorescence, assay provider (AID 652029);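 further: loss of FP-Rh probe labeling of the LYPLA2 gel band measured as band density; 0% = DMSO only control band and 100% = blank gel background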
Conditions: rhLYPLA2 in mouse brain proteome, gel ABPP FP-Rh; at 20 µM; hits give high values

Chain of Acyl-protein thioesterase 2 (Homo sapiens) (O95372 whole entry, looked up): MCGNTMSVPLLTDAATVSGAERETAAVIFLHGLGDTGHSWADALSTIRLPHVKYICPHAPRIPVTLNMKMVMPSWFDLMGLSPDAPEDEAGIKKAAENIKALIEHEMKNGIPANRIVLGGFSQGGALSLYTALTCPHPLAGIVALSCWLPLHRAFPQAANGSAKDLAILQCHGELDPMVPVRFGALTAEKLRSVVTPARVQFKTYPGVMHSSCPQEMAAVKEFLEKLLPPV

Row | Compound | inhibition
1 | O=C(CCCN1C(=O)c2cccc3cccc(c23)C1=O)N1CCN(Cc2ccc3c(c2)OCO3)CC1 | 25% (inactive)
2 | COc1ccc(N2CCN(C(=O)c3ccc(N4CCCCS4(=O)=O)cc3)CC2)cc1 | 49% (inactive)
3 | CCC(=O)c1ccc(OCC(O)CN2CCN(c3cccc(C(F)(F)F)c3)CC2)cc1 (stereo not given) | 18% (inactive)
4 | CC(=O)c1ccc(N2CCN(C(=O)C3CCN(S(=O)(=O)c4ccc5c(c4)CC(C)N5C(=O)C4CC4)CC3)CC2)cc1 (stereo not given) | 70% (active)
5 | O=C1C2CCCN2C(=O)N1CCCCN1CCN(c2cccc(C(F)(F)F)c2)CC1 (stereo not given) | 44% (inactive)
